Experimental data taken from PubChem BioAssay (EPA / NIEHS).
Calls of active or inactive are those of the source. The calls were made as follows: active = hit-call score of the fitted dose curve at least 0.9, where 1 is the maximum; inactive = score below 0.9.

Tests used:
[1] = read-out: TIMP metallopeptidase inhibitor 2 (TIMP2), TIMP2 (gene 7077); assay: BSK_KF3CT_TIMP2: BioMAP Diversity Plus: KF3CT Assay for TIMP metallopeptidase inhibitor 2 (TIMP2) Biomarker Activity (AID 2283071); details: primary human keratinocytes with fibroblasts; actives raise or lower the signal
How it was run: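 Keratinocyte–fibroblast co-culture, 24 h exposure; TIMP-2 ELISA, DMSO-normalised bidirectional fit. Parallel SRB (0.1%, TCA-fixed, 560 nm) total-protein staining gauges cytotoxicity.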

[2] = read-out: Transforming growth factor beta 1 (TGFb1), TGFB1 (gene 7040); assay: BSK_KF3CT_TGFb1: BioMAP Diversity Plus: KF3CT Assay for Transforming growth factor beta 1 (TGFb1) Biomarker Activity (AID 2283072); details: primary human keratinocytes with fibroblasts; actives raise or lower the signal
How it was run: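 Signal changes in either direction, relative to DMSO, define activity here. TGF-b1 is read by ELISA from a human keratinocyte-fibroblast co-culture 24 h post-dose.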

[3] = read-out: Matrix Metallopeptidase 9 (MMP9), MMP9 (gene 4318); assay: BSK_KF3CT_MMP9: BioMAP Diversity Plus: KF3CT Assay for Matrix Metallopeptidase 9 (MMP9) Biomarker Activity (AID 2283074); details: primary human keratinocytes with fibroblasts; actives raise or lower the signal;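 as to AC50: MMP9 protein level quantified by ELISA in the co-culture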
How it was run: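 Keratinocyte plus foreskin fibroblast human primary skin co-culture was dosed with chemical and MMP-9 was quantified by ELISA 24 h later. Bidirectional curve fitting used DMSO as negative control and activity baseline.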

[4] = read-out: urokinase plasminogen activator (uPA), PLAU (gene 5328); assay: BSK_KF3CT_uPA: BioMAP Diversity Plus: KF3CT Assay for urokinase plasminogen activator (uPA) Biomarker Activity (AID 2283075); details: primary human keratinocytes with fibroblasts; actives raise or lower the signal
How it was run: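 Human keratinocyte plus foreskin fibroblast primary co-culture exposed to chemical for 24 h. uPA levels were quantified by ELISA, and activity was fitted bidirectionally against a DMSO negative-control baseline.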

CD40, CD40 (gene 958) = assay: BSK_LPS_CD40: BioMAP Diversity Plus: LPS Assay for CD40 Biomarker Activity (AID 2283076); details: primary human HUVEC with PBMC; actives raise or lower the signal
How it was run: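 Primary human umbilical vein endothelial cells co-cultured with peripheral blood mononuclear cells, LPS-stimulated, were dosed with chemical and read 24 h later. CD40 levels were measured by ELISA and fitted bidirectionally against DMSO as negative control and baseline.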

[5] = read-out: E-selectin (Homo sapiens) (UniProt P16581); assay: BSK_LPS_Eselectin: BioMAP Diversity Plus: LPS Assay for Eselectin Biomarker Activity (AID 2283077); details: primary human HUVEC with PBMC; actives raise or lower the signal
How it was run: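 Human umbilical vein endothelial cells co-cultured with peripheral blood mononuclear cells under LPS stimulation; E-selectin measured by ELISA 24 h after chemical dosing. Activity fitted bidirectionally against DMSO as negative control and baseline.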

[6] = read-out: Interleukin-8 (IL8), CXCL8 (gene 3576); assay: BSK_LPS_IL8: BioMAP Diversity Plus: LPS Assay for Interleukin-8 (IL8) Biomarker Activity (AID 2283078); details: primary human HUVEC with PBMC; actives raise or lower the signal
How it was run: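 Human umbilical vein endothelial cells co-cultured with PBMC were stimulated with LPS; IL-8 levels were measured by ELISA 24 h after chemical dosing. Activity was fitted bidirectionally against DMSO as negative control and baseline.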

[7] = BSK_LPS_SRB: Viability Assessment in the BioMAP Diversity Plus: LPS Assay (AID 2283079); details: primary human HUVEC with PBMC;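 also: total protein by sulforhodamine B absorbance as a cytotoxicity measure; measured one day after compound addition; fitted in both directions against DMSO so loss or gain of signal counts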
How it was run: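 Human umbilical vein endothelial cells co-cultured with PBMC (LPS system) were dosed for 24 h. Total protein was stained with 0.1% sulforhodamine B after 10% TCA fixation, read at 560 nm, and fitted bidirectionally against DMSO baseline.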

[8] = read-out: Interleukin-1 alpha (IL1a), IL1A (gene 3552); assay: BSK_LPS_IL1a: BioMAP Diversity Plus: LPS Assay for Interleukin-1 alpha (IL1a) Biomarker Activity (AID 2283080); details: primary human HUVEC with PBMC; actives raise or lower the signal
How it was run: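 Human umbilical vein endothelial cells co-cultured with peripheral blood mononuclear cells were LPS-stimulated and exposed to test chemicals for 24 h. IL-1 alpha was quantified by ELISA, with bidirectional curve fitting against DMSO as the negative control and baseline.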

[9] = read-out: C-C motif chemokine 2 (Homo sapiens) (UniProt P13500); assay: BSK_KF3CT_MCP1: BioMAP Diversity Plus: KF3CT Assay for Monocyte Chemoattractant Protein 1 (MCP1/CCL2) Biomarker Activity (AID 2283073); details: primary human keratinocytes with fibroblasts; actives raise or lower the signal
How it was run: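 Human keratinocyte plus foreskin fibroblast primary co-culture exposed to chemical for 24 h. MCP-1 levels measured by ELISA. Bidirectional curve fitting relative to DMSO negative control as baseline.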

Measured: AC50

Chain of E-selectin (Homo sapiens) (P16581 whole entry, looked up): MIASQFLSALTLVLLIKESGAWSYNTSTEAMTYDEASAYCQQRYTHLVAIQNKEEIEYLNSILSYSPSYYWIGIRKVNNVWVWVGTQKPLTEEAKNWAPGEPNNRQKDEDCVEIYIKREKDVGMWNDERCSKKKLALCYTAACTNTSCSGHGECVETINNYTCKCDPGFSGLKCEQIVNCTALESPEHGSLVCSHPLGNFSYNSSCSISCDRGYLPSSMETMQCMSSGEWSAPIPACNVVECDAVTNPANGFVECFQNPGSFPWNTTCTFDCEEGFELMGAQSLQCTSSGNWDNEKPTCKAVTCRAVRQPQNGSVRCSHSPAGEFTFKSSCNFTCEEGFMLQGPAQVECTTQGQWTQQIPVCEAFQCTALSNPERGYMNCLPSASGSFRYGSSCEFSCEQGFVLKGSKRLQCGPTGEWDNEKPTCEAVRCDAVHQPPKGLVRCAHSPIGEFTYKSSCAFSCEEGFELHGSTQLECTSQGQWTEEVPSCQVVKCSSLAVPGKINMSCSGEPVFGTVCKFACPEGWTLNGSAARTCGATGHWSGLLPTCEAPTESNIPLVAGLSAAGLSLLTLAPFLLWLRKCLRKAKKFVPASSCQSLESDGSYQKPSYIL

CS(=O)(=O)c1ccc([C@@H](CC2CCCC2)C(=O)Nc2cnccn2)cc1Cl
not listed: [9]
inactive: all other assays above

OCCN1CN(CCO)CN(CCO)C1
active: [2] 3.97 µM | CD40, CD40 (gene 958) 36 µM | [5] 29.9 µM | [6] 28.2 µM | [8] 31.4 µM
inactive: [1] | [3] | [4] | [7]

O=C1OC2(c3ccccc31)c1cc(I)c(O)c(I)c1Oc1c2cc(I)c(O)c1I
inactive: [6] | [7]
active: [1] 2.44 µM | [2] 3.45 µM | [3] 14.9 µM | [4] 9.05 µM | CD40, CD40 (gene 958) 8.71 µM | [5] 8.58 µM | [8] 9.13 µM

COC1=CC(=O)C[C@@H](C)[C@]12Oc1c(Cl)c(OC)cc(OC)c1C2=O
active: [3] 0.572 µM
not listed: [9]
inactive: all other assays above

O=C1c2ccc(O)c(O)c2C(=O)c2c(O)ccc(O)c21
inactive: all assays above

COCN(COC)c1nc(N(COC)COC)nc(N(COC)COC)n1
inactive: all assays above

Cc1ccc(N=Nc2c(O)ccc3ccccc23)c(C)c1
active: [1] 4.11 µM
not listed: [9]
inactive: all other assays above

N=C(N)c1ccc(OCCCCCOc2ccc(C(=N)N)cc2)cc1
active: [6] 12.7 µM | [8] 17.5 µM
inactive: all other assays above

CCCCCCCCCCCCCCCCCC[N+](C)(C)Cc1ccccc1
active: [1] 3.25 µM | [9] 6.52 µM | [3] 2.75 µM | [4] 2.95 µM | CD40, CD40 (gene 958) 2.74 µM | [5] 2.87 µM | [6] 5.17 µM | [7] 2.66 µM | [8] 2.71 µM
inactive: [2]

CCCCc1oc2ccccc2c1C(=O)c1cc(I)c(OCCN(CC)CC)c(I)c1
active: [1] 8.7 µM | [2] 5.6 µM | [9] 11.9 µM | [3] 6.54 µM | [4] 9.85 µM | CD40, CD40 (gene 958) 13.9 µM | [5] 24.2 µM | [6] 25.9 µM | [7] 19.4 µM | [8] 19.1 µM

Cc1[nH]nc2c1N=C(c1ccccc1Cl)c1cc([N+](=O)[O-])ccc1N2
inactive: [1] | [2] | [9] | [4]
active: [3] 4.48 µM | CD40, CD40 (gene 958) 4.82 µM | [5] 6.04 µM | [6] 7.23 µM | [7] 2.08 µM | [8] 4.2 µM

Clc1ccc(Nc2nnc(Cc3ccncc3)c3ccccc23)cc1
active: [1] 3.02 µM | [2] 1.99 µM | [3] 7.58 µM
not listed: [9]
inactive: all other assays above

OCC(CO)(CBr)CBr
not listed: [9]
inactive: all other assays above
